Consider 29 molecules from PubChem BioAssay (Tox21).

Values without a mark were called inactive. Inconclusive results are not listed. Activity calls are given as the source filed them. Unless noted, calls come from the whole dose curve; as a rule, active = well fitted curve in the direction sought with a large enough effect in the repeat runs; inconclusive = weak or mixed curves; inactive = no such curve, though single readings can be large; an effect the other way counts as inactive or inconclusive.

The nature of assay [1]: qHTS assay to identify small molecule agonists of H2AX (AID 1224845; active = well fitted activation curve with a large enough effect in the signal ratio in the repeat runs, not every such curve was filed as active; the % refers to the signal ratio). The gist of the method:
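Wild-type CHO-K1 cells, plated overnight, exposed 3hr at 37C to 15 concentrations (0.76% DMSO final). Lysed, then HTRF anti-pH2AX (S139) cryptate and anti-H2AX-d2 antibodies, 24 hr room temperature; 665/620 nm emission read.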

The nature of assay [2]: qHTS assay to identify small molecule agonists of the hypoxia (HIF-1) signaling pathway (AID 1224846; active = well fitted activation curve with a large enough effect in the signal ratio in the repeat runs, not every such curve was filed as active; the % refers to the signal ratio). The gist of the method: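 A low-serum medium (0.5% dialyzed FBS) holding 2,000 HRE-bla ME-180 cells per well is preincubated for 5 hrs, dosed with compounds by pintool, and kept a further 17 hrs at 37C, 5% CO2 before CCF4-AM FRET detection of beta-lactamase.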
A short description of assay [3]: qHTS assay to identify small molecule agonists of H2AX - cell viability counter screen (AID 1224847; calls by dose curve; note: top concentration of the series differs between compounds; nearly all actives have a fitted effect of over 30% in size). The gist of the method: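 For this counter screen, overnight-attached CHO-K1 cells received test compounds (15 concentrations, 0.76% DMSO final); 3 hr later at 37C, CellTiter-Glo reagent was added and luminescence recorded after 30 min at room temperature.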
In general terms: qHTS replaces the single test concentration by a dilution series.

Assay [4] is described as follows: qHTS RealTime-Glo MT Cell Viability Assay in HepG2 cells - 24 hour (AID 1224867). Note: nearly all actives have a fitted effect of over 50% in size. The gist of the method:
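HepG2 cells (600/well) were dispensed with RealTime-Glo reagents, incubated 5 h at 37 °C, then treated with compounds in DMSO for up to 40 h. Nonlytic NanoLuc luminescence reflecting viable cells was read at each stated time point.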

Assay [5] is described as follows: qHTS RealTime-Glo MT Cell Viability Assay in HEK293 cells - 32 hour (AID 1224868). Note: nearly all actives have a fitted effect of over 50% in size. Note: potency is the fitted concentration of half-maximal effect. Put shortly:
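HEK293 cells seeded with NanoLuc/prosubstrate reagent, rested 5 h at 37 C, then dosed and kept at 37 C up to 40 h. Nonlytic real-time luminescence from viable cells read at 0, 8, 16, 24, 32 and 40 h.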

Assay [6] in a line: A CellTox Green Cytotoxicity Assay to monitor cytotoxicity in HEK293 cells - 0 hour (AID 1224869). Note: nearly all actives have a fitted effect of over 50% in size. The gist of the method: (§1)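 Fluorescence intensity, read at 0, 8, 16, 24, 32 and 40 h of compound treatment, reflected dye binding to DNA of dead HEK293 cells; compounds (23 nL, DMSO) were added 5 h after plating cells with reagent.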
The nature of assay [7]: qHTS RealTime-Glo MT Cell Viability Assay in HepG2 cells - 40 hour (AID 1224870). Note: nearly all actives have a fitted effect of over 50% in size. The gist of the method:
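HepG2 cells (600/well) mixed with RealTime-Glo MT reagent, settled 5 h at 37 C/5% CO2 before compound addition. Nonlytic NanoLuc luminescence from viable-cell prosubstrate reduction read repeatedly during 40 h treatment at 37 C.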

The nature of assay [8]: A CellTox Green Cytotoxicity Assay to monitor cytotoxicity in HEK293 cells - 40 hour (AID 1224871). Note: nearly all actives have a fitted effect of over 45% in size. The gist of the method: as §1

Regarding `COc1cc2c(cc1OC)[C@@]13CCN4CC5=CCO[C@H]6CC(=O)N2[C@H]1[C@H]6[C@H]5C[C@H]43`, the Potency result in assay [1], in assay [3], in assay [4], in assay [5], in assay [6] and in assay [7] was “inactive” throughout. The Potency entry in assay [8] is “inactive”. For the same molecule, the result in assay [2] was inactive.
Take `CN(N=O)C(N)=O`: the Potency result in assay [1], in assay [3], in assay [4], in assay [5], in assay [6] and in assay [7] was “inactive” throughout. The result in assay [2] was inactive.
Consider `N#CC(Cl)(Cl)Cl`, for which the Potency result in assay [1], in assay [3], in assay [4], in assay [5], in assay [6] and in assay [7] was “inactive” each time. Moreover, in assay [2], the call was inactive.
Turning to `Fc1cc(Br)ccc1CBr`, the Potency result in assay [1], in assay [3], in assay [4], in assay [5], in assay [6] and in assay [7] was “inactive” in each case. In addition, the Potency entry in assay [8] is “inactive”. In addition, in assay [2], the result was inactive.
Take `COC(=O)C(c1ccccc1)C1CCCCN1` (stereo not drawn): the Potency result in assay [1], in assay [3], in assay [4], in assay [5], in assay [6] and in assay [7] was “inactive” each time. Also, the Potency result in assay [8] was “inactive”. Further, the outcome in assay [2] was inactive.
On to `BrCCCCCCBr`, for which the Potency result in assay [1], in assay [3], in assay [4], in assay [5], in assay [6] and in assay [7] was “inactive” in each case. In assay [8], the Potency result was “inactive”. In assay [2], the molecule was classed as inactive.
With `CCCCc1ccc(O)cc1`, the Potency entry in assay [1], in assay [3], in assay [4], in assay [6] and in assay [7] was “inactive” each time. Besides, the molecule was called inactive in assay [2]. Moreover, the Potency in assay [5] is 19.5 µM (active).
For the molecule `COC(=O)c1ccccc1S(=O)(=O)NC(=O)Nc1nc(C)cc(C)n1`, the Potency result in assay [1], in assay [3], in assay [4], in assay [5], in assay [6] and in assay [7] was “inactive” throughout. Also, the Potency entry in assay [8] is “inactive”. The result in assay [2] was inactive.
For the molecule `OCCSCSCCO`, the Potency result in assay [1], in assay [3], in assay [4], in assay [5], in assay [6] and in assay [7] was “inactive” throughout. Moreover, the Potency entry in assay [8] was “inactive”. Moreover, the molecule was classed as inactive in assay [2].
As for `ClCC(Cl)Cl`, the Potency result in assay [1], in assay [3], in assay [4], in assay [5], in assay [6] and in assay [7] was “inactive” each time. Moreover, in assay [8], the Potency result is “inactive”. Besides, in assay [2], the call was inactive.
As to `CCOP(=S)(OCC)Oc1nc(Cl)n(C(C)C)n1`, the Potency result in assay [1], in assay [3], in assay [4], in assay [5], in assay [6] and in assay [7] was “inactive” each time. Further, the Potency result in assay [8] is “inactive”. Further, the molecule was called inactive in assay [2].
Take `COc1cc(OC)nc(NC(=O)NS(=O)(=O)c2ncccc2C(=O)N(C)C)n1`: the Potency entry in assay [1], in assay [3], in assay [4], in assay [5], in assay [6] and in assay [7] was “inactive” in each case. Also, in assay [8], the Potency result is “inactive”. For the same molecule, the outcome in assay [2] was inactive.
On to `CC(C)CP(=S)(S)CC(C)C`, for which the Potency result in assay [1], in assay [3], in assay [4], in assay [5], in assay [6] and in assay [7] was “inactive” each time. In addition, the Potency entry in assay [8] is “inactive”. In assay [2], the molecule was classed as inactive.
Regarding `O=C(O)c1cccc(Cl)c1`, the Potency result in assay [1], in assay [3], in assay [4], in assay [5], in assay [6] and in assay [7] was “inactive” in each case. In assay [8], the Potency result is “inactive”. In assay [2], the molecule was called inactive.
With `CC(N)=S`, the Potency result in assay [1], in assay [3], in assay [4], in assay [5], in assay [6] and in assay [7] was “inactive” throughout. Further, the Potency entry in assay [8] was “inactive”. Further, in assay [2], the molecule was called inactive.
`O=C1OC(c2ccc(O)c(S(=O)(=O)O)c2)(c2ccc(O)c(S(=O)(=O)O)c2)c2c(Br)c(Br)c(Br)c(Br)c21`: the Potency entry in assay [1], in assay [3], in assay [4], in assay [5], in assay [6] and in assay [7] was “inactive” throughout. Besides, the Potency entry in assay [8] was “inactive”. For the same molecule, in assay [2], the outcome was inactive.
As for `O=C(CCN1CC1)OCC(CO)(COC(=O)CCN1CC1)COC(=O)CCN1CC1`, the Potency result in assay [1], in assay [3], in assay [4], in assay [5], in assay [6] and in assay [7] was “inactive” throughout. Besides, the Potency entry in assay [8] is “inactive”. Further, the molecule was classed as inactive in assay [2].
In the case of `CC(CCc1ccccc1)NC(C)C(O)c1ccc(O)cc1` (stereo not drawn), the Potency entry in assay [1], in assay [3], in assay [4], in assay [5], in assay [6] and in assay [7] was “inactive” in each case. The result in assay [2] was inactive.
With `NC1=NC(=O)C(c2ccccc2)O1` (stereo not drawn), the Potency entry in assay [1], in assay [3], in assay [4], in assay [5], in assay [6] and in assay [7] was “inactive” in each case. Further, in assay [8], the Potency entry is “inactive”. Further, in assay [2], the outcome was inactive.
For `OC(c1ccc(F)cc1)(c1cncnc1)c1ccccc1Cl` (stereo not drawn), the Potency entry in assay [1], in assay [3], in assay [4], in assay [5], in assay [6] and in assay [7] was “inactive” in each case. The molecule was classed as inactive in assay [2].
As to `CCCSC(=O)Cl`, the Potency entry in assay [1], in assay [3], in assay [4], in assay [5], in assay [6] and in assay [7] was “inactive” in each case. In addition, the outcome in assay [2] was inactive.
With `CN1C[C@@H](NS(=O)(=O)N(C)C)C[C@@H]2c3cccc4c3c(cn4C)C[C@H]21`, the Potency entry in assay [1], in assay [3], in assay [4], in assay [5], in assay [6] and in assay [7] was “inactive” throughout. For the same molecule, in assay [8], the Potency entry is “inactive”. The molecule was called inactive in assay [2].
Take `ClC(Cl)Br`: the Potency entry in assay [1], in assay [3], in assay [4], in assay [5], in assay [6] and in assay [7] was “inactive” throughout. Moreover, in assay [8], the Potency result was “inactive”. For the same molecule, the molecule was called inactive in assay [2].
In the case of `N#CCCC#N`, the Potency entry in assay [1], in assay [3], in assay [4], in assay [5], in assay [6] and in assay [7] was “inactive” throughout. Also, the Potency entry in assay [8] was “inactive”. Moreover, the molecule was classed as inactive in assay [2].
Regarding `CCC(=O)C(CCN(C)C)(c1ccccc1)c1ccccc1`, the Potency result in assay [1], in assay [3], in assay [4], in assay [5], in assay [6] and in assay [7] was “inactive” in each case. Further, in assay [2], the molecule was classed as inactive.
As for `N#CC(O)c1ccccc1` (stereo not drawn), the Potency entry in assay [1], in assay [3], in assay [4], in assay [5], in assay [6] and in assay [7] was “inactive” throughout. Also, the Potency entry in assay [8] was “inactive”. For the same molecule, the result in assay [2] was inactive.
As for `CCC1(c2ccccc2)C(=O)N=C(O)NC1=O` (stereo not drawn), the Potency entry in assay [1], in assay [3], in assay [4], in assay [5], in assay [6] and in assay [7] was “inactive” in each case. In addition, the Potency entry in assay [8] is “inactive”. The result in assay [2] was inactive.
Regarding `O=C(NCO)NCO`, the Potency entry in assay [1], in assay [3], in assay [4], in assay [5], in assay [6] and in assay [7] was “inactive” in each case. The outcome in assay [2] was inactive.
Consider `ClCC(Cl)(Cl)Cl`, for which the Potency entry in assay [1], in assay [3], in assay [4], in assay [5], in assay [6] and in assay [7] was “inactive” throughout. For the same molecule, in assay [2], the outcome was inactive.
